This is part of a sample that, as a whole, favours compounds with a hit. Of some 83,000 tested, about 20% had one in any assay.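 For each line, cells grew in 96-well plates with the test compound present at a single concentration for 48 hours.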 Activity calls are given as the source filed them. The calls were made as follows: active = growth percent below 10; inactive = the rest.

The values below come from PubChem BioAssay (NCI).

The test system of one experiment is U251 CNS. The experiment is described as follows: NCI-60 one-dose screen, 48 h (100 = growth as untreated, 0 = no growth, -100 = all killed). The note with it: 10 µM unless noted.
With `COc1ccc(/C=C/C(=O)c2cc3c(N)c(C(=O)Nc4cccc5ccccc45)sc3nc2C)cc1`, the growth was 45.3% (inactive). Still for that read-out and setting: to `Nc1ncnc2c1c(-c1cccc(Cl)c1)nn2CC(=O)N1CCOCC1` belongs 102% (inactive). As to `CC(=O)O[C@H]1CC2CCC3C(CC[C@@]4(C)C3C[C@H]([N+]3(C)CCCCC3)[C@@H]4OC(C)=O)[C@@]2(C)C[C@@H]1N1CCCCC1` (stereo partly specified), the growth is 90.8% (inactive).

For `c1ccc(Cn2cc3c(c2)-c2oncc2CC3)cc1`, the growth is 28.9% (inactive).

The test system of another experiment is PC-3 prostate. The description is as above. The note with it: 10 µM unless noted.
As for `O=C1C(Cl)=C(NCCCCCCNC2=C(Cl)C(=O)c3ccccc3C2=O)C(=O)c2ccccc21`, the growth was 82.2% (inactive).

For the compound `CCCC/C=C/[C@@H]1C[C@H]1CCO`, the growth was 95.5% (inactive). On to `C=C(C)[C@@H]1CC[C@]2(CO)CC[C@]3(C)[C@H](CC[C@@H]4[C@@]5(C)CC[C@H](NCO)C(C)(C)[C@@H]5CC[C@]43C)[C@@H]12`, for which the growth is -3.03% (active). Regarding `Cc1cccc(/C=C/c2c(C(=O)/C=C/c3ccccc3)c(C)nc3ccccc23)c1`, the growth is 8.27% (active).

With `Cc1ccc(-c2nc(N3CCCNCC3)c3oc(-c4ccc(C)cc4)nc3n2)cc1`, the growth is -89.5% (active). In the case of `Cc1sc2nc(NCCc3c[nH]c4ccc(Cl)cc34)[nH]c(=O)c2c1C`, the growth was 29.2% (inactive).

Consider `COc1ccc(OC)c(Nc2nnc(-c3ccc(O)c(OC)c3)o2)c1`, for which the growth was 74.8% (inactive). On the same count and under the same terms, to `COc1ccccc1NC(=O)N=Nc1c(O)[nH]c2ccccc12` belongs 89.7% (inactive); to `Nc1nc2ccccc2c2c1S(=O)(=O)c1ccc(Cl)cc1C2=O`, 16.5% (inactive).

For the compound `Nc1n[nH]c2cccc(C#Cc3cccc(C(=O)Nc4cc(C(F)(F)F)cc(C(F)(F)F)c4)c3)c12`, the growth was 33% (inactive).

As to `CS(=O)(=O)Nc1cc(-c2ccc3ncnc(Nc4ccc5c(cnn5Cc5ccc(F)cc5)c4)c3c2)cnc1Cl`, the growth was 38.2% (inactive). Same read-out and setting: to `Fc1cc2c(cc1Cl)N(c1ncnc3ccc(-c4ccc5n[nH]nc5c4)cc13)CC2` belongs 71.1% (inactive); to `CCN1C(=S)N(c2ccccc2)C2NC(=S)N(/N=C/C=C/c3ccccc3OC)C21` (stereo unspecified), 30.1% (inactive).

Consider `O=c1c2cccc3c(N4CCCC4)ccc(c32)c2nc3ccccc3n12`, for which the growth is 67.9% (inactive). Consider `OB1OCc2cc(/C=C/c3cccc(C(F)(F)F)c3)ccc21`, for which the growth is 23.6% (inactive). The same measure, in the same setting: then `O=C(/C=C/c1ccccc1)Nc1ncc(Cc2ccccc2Cl)s1`, with 25.8% (inactive); and `CN(C)CCNC(=O)c1ccc(-c2nc3ccc4[nH]ncc4c3c3c2C2CCC3C2)cc1` (stereo unspecified), with 19.9% (inactive); and `COC12C=C/C(=C(/C(=O)OCc3ccncc3)C(=O)CCCCCCCCC3(OC)C=C/C(=C(/C(=O)OCc4ccncc4)C(=O)CCCCCCCC1)O3)O2`, with -35% (active). The same measure, in the same setting: then `O=C(/C=C/c1cccc(Cl)c1)c1cccc(OCCCOc2cccc(C(=O)/C=C/c3cccc(Cl)c3)c2)c1`, with 100% (inactive); and `CCn1c(SCC(=O)N/N=C(\C)c2ccc(Cl)cc2)nc2c1c(=O)n(C)c(=O)n2C`, with 97.5% (inactive); and `Cc1ccc(C[P+](c2ccccc2)(c2ccccc2)c2ccccc2)cc1`, with 4.25% (active). Same read-out and setting: to `Clc1ccc2c(NC3CCC(N4CCOCC4)CC3)ccnc2c1` (stereo unspecified) belongs 62.3% (inactive); to `Cc1ccc(C2=Nc3c(N)ncnc3NC(c3cccc(Nc4ccnc5cc(C(F)(F)F)ccc45)c3)C2)cc1` (stereo unspecified), 16.1% (inactive); to `COc1ccc(-c2noc(C(=O)O)c2-c2cc(OC)c(OC)c(OC)c2)cc1`, 26.3% (inactive).

Regarding `CCOC(=O)c1nn(-c2ccc(S(N)(=O)=O)cc2)c2nc(C)cc(=O)n12`, the growth is 101% (inactive).

Turning to `CCSC(SCC)c1ccc(Cl)cc1`, the growth is 101% (inactive).

Take `CSc1nc2ccccc2cc1/C=C1/C=C(c2ccccc2)NC1=O`: the growth was 70.4% (inactive). Same read-out and setting: then `COC1/C=C/OC2(C)Oc3c(C)c(O)c4c(O)c(c(/C=N/Nc5ccc([N+](=O)[O-])cc5[N+](=O)[O-])c(O)c4c3C2=O)NC(=O)C(C)=C/C=C/C(C)C(O)C(C)C(O)C(C)C(OC(C)=O)C1C` (stereo unspecified), with 34.2% (inactive). Still for that read-out and setting: then `O=C1C(Cl)=C(Nc2ccc(S(=O)(=O)N3CCOCC3)cc2)C(=O)c2ccccc21`, with 46% (inactive).

With `c1csc(-c2ccc(CNc3c4ccccc4nc4ccccc34)cc2)c1`, the growth was 24% (inactive). With `Nc1ncc(-c2ccc3ncnc(Nc4cccc(Cl)c4)c3c2)cn1`, the growth was 36.1% (inactive).

As for `CCOC(=O)C#Cc1c(C(=O)OCC)nnn1Cc1ccc([N+](=O)[O-])cc1`, the growth was 72.7% (inactive).
